# HT1080 IDH1KD tx: HT-1080 IDH1 knockdown cell toxicity (counter line); hit rate 2% among 360,000; HT-1080 IDH1 knockdown viability, ATP luminescence, 48 h; Potency, µM (series often up to 46.1 µM), most hits filed as cytotoxic; AID 686971
#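 HT-1080-IDH1KD cells (IDH1 knocked down), 750/well in RPMI with 5% FBS, treated with compound 48 h at 37 degrees C. Viability by CellTiter-Glo luminescence, normalised to DMSO and no-cell wells; concentration-response curves classed.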
# KB-3-1 cytotox: kills parental KB-3-1 adenocarcinoma cells; Potency, µM (top dose mostly 46.1 µM), usual class: cytotoxic; AID 1347075; hit rate 1.4% among 400,000; KB-3-1 viability, CellTiter-Glo ATP luminescence, 72 h; note: nearly all actives have a fitted effect of over 60% in size
#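 Viability of parental KB-3-1 cells, measured by CellTiter-Glo luminescence, followed a 72 h incubation at 37 °C with pinned compounds in phenol-red-free DMEM containing 10% FBS.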
# KB-V1 MDR tox: KB-V1 MDR subline cytotoxicity; KB-V1 MDR cells viability, CellTiter-Glo, 72 h; Potency, µM (top dose mostly 46.1 µM), usual class: cytotoxic; hit rate 3.4% among 400,000; note: nearly all actives have a fitted effect of over 60% in size
#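 qHTS viability screen in drug-selected KB-V1 MDR cells: 72 h compound treatment at 37 degrees C, ATP luminescence end point.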
# HT1080NT lethal: kills 2HG-producing HT-1080-NT fibrosarcoma cells; hit rate 1.6% among 360,000; AID 686970; HT-1080-NT fibrosarcoma viability, CellTiter-Glo ATP luminescence, 48 h; Potency, µM (titrated, usually from 46.1 µM), usual class: cytotoxic;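 note: NT is the 2HG producing partner of a matched IDH1 knockdown line; nearly all actives have a fitted effect of over 55% in size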
#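 HT-1080-NT; 750 cells/well; 5% FBS RPMI; 48 h compound, 37 degrees C; CellTiter-Glo luminescence; curve fitting and curve-class assignment.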
# A number is an active result; . = inactive; ? = inconclusive; / = no result given; [ ] = another dose, or the depositor's remark. An excerpt weighted towards active compounds, which were near 5.7% of everything screened. Calls come from the whole dose curve; as a rule, active = well fitted curve in the direction sought with a large enough effect; inconclusive = small, poorly fitted or top-dose-only effect, or another doubt; inactive = no such curve, though single readings can be large; an effect the other way counts as inactive or inconclusive.
SMILES,HT1080 IDH1KD tx,KB-3-1 cytotox,KB-V1 MDR tox,HT1080NT lethal
COc1ccc(CNC(=O)C2CCN(C(=O)c3ccc(-n4ccc5ccccc54)s3)CC2)cc1,/,.,?,/
O=C(Nc1ccc(Nc2ccccc2)cc1)c1ccc(Cl)cc1,.,.,.,.
CCN1/C(=C/c2ccc3cccc(C)c3[n+]2CC)Sc2ccccc21,3.2µM,?,.,?
O=C(OCn1ncc(Br)c(Br)c1=O)c1ccc(F)cc1,11.6µM,3.26µM,5.17µM,20.6µM
Cc1oc(-c2ccc(C(=O)NCc3ccccc3Cl)cc2)nc1CN1CCc2ccccc21,/,5.8µM,?,/
CCSc1nccc(-c2nn(-c3ccc(C)cc3)ccc2=O)n1,9.2µM,2.1µM,2.6µM,10µM
Clc1ccc(-c2nc3ccncc3[nH]2)cc1,?,?,18µM,?
Oc1c(C(Nc2ccccn2)c2ccccc2)ccc2cccnc12 (configuration not stated),/,.,.,/
Cc1ccc(S(=O)(=O)N(Cc2ccccc2)c2ccccc2C(=O)NCc2ccco2)cc1,.[9.24 µM],.,.,11µM
CNc1nc2c(c(=O)n(C)c(=O)n2C)n1CCCc1ccccc1,.,?,8.2µM,.
Cc1cc(-n2c(C)cc(C(=O)COc3cccnc3[N+](=O)[O-])c2C)no1,.,?,16µM,.
OCC1(Cc2ccccc2)CCN(Cc2cnc(-c3ccc(Cl)cc3)nc2)CC1,25.9µM,?,?,?
CCOC(=O)c1c(C)oc2c1c(C=NCCO)c(O)c1ccccc12,23.1µM,.,.,?
CCN(Cc1cccc(S(=O)(=O)O)c1)c1ccc(C(=C2C=CC(=[N+](CC)Cc3cccc(S(=O)(=O)O)c3)C=C2)c2ccc(O)cc2S(=O)(=O)O)cc1,/,.,.,/
CCC(C)(C)n1nnnc1CN1CCC(NC(=O)c2ccccc2C)CC1,.,.,.,.
Cc1ccc(N(CC(O)CON=C2c3ccccc3-c3ccccc32)S(C)(=O)=O)cc1 (configuration not stated),?,.,23µM,?
CN(c1ccccc1)S(=O)(=O)c1cccc(NC(=O)Cn2cnc3ccccc3c2=O)c1,.[9.24 µM],?,23.1µM,.
O=C(CSc1nc2cc([N+](=O)[O-])ccc2n1-c1ccc(F)cc1)NC1CCS(=O)(=O)C1 (configuration not stated),.,.,23µM,.
O=C(CCC1CCCCC1)N1CCN(Cc2ccc3c(c2)OCO3)CC1,.,?,23µM,.
Cc1cc(Br)ccc1NC(=O)c1ccc(NS(=O)(=O)c2c(C)noc2C)cc1,/,.,.,/
O=S1(=O)CCS(=O)(=O)C1c1ccccc1,20.6µM,.,.,23.1µM
CCCc1ccc(OCC(=O)Nc2sc3c(c2C(=O)OCC)CCC(C(C)(C)C)C3)cc1 (configuration not stated),/,.,.,/
COc1ccc(NCc2nc3ccccc3n2CCOc2ccccc2C)cc1,/,.,?,/
O=Cc1cn(-c2ccccc2)nc1-c1ccc(F)cc1,.,.,.,.
CCOC(=O)Cn1c(=O)c2c(nc(N3CCOCC3)n2C)n(C)c1=O,.,.,.,.
SMILES,HT1080 IDH1KD tx,KB-3-1 cytotox,KB-V1 MDR tox,HT1080NT lethal
Nc1nc(NCCc2ccccc2)c2[nH]cnc2n1,/,.,.,/
CCOC(=O)c1sc(NC(=O)CSc2nnc(C)s2)c(C(=O)OCC)c1C,.,.,1.64µM,.
Cc1ccc(Nc2nc(NCCO)c3ccccc3n2)cc1C,23µM,.,.,23µM
CCc1ccccc1NC(=O)COC(=O)c1c(C)nsc1NC,.,.,.,4.11µM
COc1ccccc1N=C(C)C1=C(O)CC(c2ccccc2)CC1=O (configuration not stated),?,?,1.5µM,?
CCOCCOC(=O)c1[nH]c2c(c1C)C(=O)CC(c1cccs1)C2 (configuration not stated),0.46µM,0.92µM,1.2µM,0.46µM
CC(=O)c1cc(C(=O)Nc2cc(C)cc(C)c2)c2ccccn12,/,.,.,/
CCOc1ccccc1OCCOCCN1CCN(Cc2ccccc2)CC1,.,.,?,.
NC(=O)c1ccccc1NC(=O)CSc1nc2c(c(=O)[nH]1)CCCC2,16µM,.,.,12µM
O=C(NCc1ccco1)c1cc([N+](=O)[O-])ccc1N1CCCCC1,.,.,.,.
O=S(=O)(Nc1ccc(-c2ccc(N3CCCC3)nn2)cc1)c1ccc(OC(F)(F)F)cc1,/,.,.,/
Cc1ccc(N/C(SCc2ccccc2C)=C(/C#N)C(=O)NCc2ccco2)cc1C,.,?,12µM,.
Clc1cccc(CSc2ncn(-c3ccccc3)n2)c1,.,.,.,.
C=CCN(c1ccccc1OC)S(=O)(=O)c1cccc(C(=O)OCC(=O)c2c[nH]c3ccccc23)c1,.,?,12µM,.
O=C(CCc1nc(-c2cccs2)no1)Nc1cccc([N+](=O)[O-])c1,/,.,.,/
CCOC(=O)c1c(C)oc2c1c(C(c1ccccc1)N1CCOCC1)c(O)c1ccccc12 (configuration not stated),.,.,18.4µM,.
COc1ccc(NS(=O)(=O)c2cccc(C(=O)NNC(=O)c3cc(C)oc3C)c2)cc1,.,.,.,.
CNC(=S)N(Cc1ccco1)Cc1cc2cc(OC)c(OC)cc2[nH]c1=O,.,.,.,.
Cn1c(=O)c2c(nc(NCCc3ccccc3)n2Cc2ccc(F)cc2)n(C)c1=O,.,?,4.1µM,.
CCSc1nc2c(c(=O)n(C)c(=O)n2C)n1Cc1ccc(Cl)cc1,.,.,13µM,.
COCCn1c(C)cc(C(=O)COC(=O)c2n[nH]c3ccccc23)c1C,.,.,9.2µM,.
Cc1cccc(N2CCN(C(=O)CCNC(=O)Cn3ccc4ccccc4c3=O)CC2)c1C,.,.,21µM,.
C[C@@H]1CN([C@H](C)CO)S(=O)(=O)c2ccc(Br)cc2O[C@@H]1CN(C)Cc1ccc(-c2ccccc2)cc1,16µM,.,.,18µM
COc1ccc(-c2nn(C)c3sc(C(=O)N4CCN(c5cccc(C)c5C)CC4)cc23)cc1OC,/,.,.,/
Cc1nn(Cc2c(F)c(F)c(F)c(F)c2F)c(C)c1NC(=O)c1ccc(COc2ccc(Cl)cc2Cl)o1,?,?,18µM,?
SMILES,HT1080 IDH1KD tx,KB-3-1 cytotox,KB-V1 MDR tox,HT1080NT lethal
CC(=O)N1CCN(c2ccc(NC(=O)c3ccc([N+](=O)[O-])cc3Cl)cc2)CC1,.,.,.,.
CCOc1ccc(NC(=O)CC2C(=O)N(c3cccc(C)c3)C(=O)N2CCC2=CCCCC2)cc1 (configuration not stated),/,.,?,/
O=C(Nc1ccc(Cl)cc1Cl)[C@@H]1CC=C[C@@H]2CCN(C3CCCCC3)C(=O)[C@@H]21,/,.,.,/
COc1ccc(OC)c(Nc2c3c(nc4ccccc24)CCC3)c1,0.581µM,1.03µM,3.66µM,0.651µM
CCCCNC(=O)Cn1c(SCc2cccc(C)c2)nc2ccncc21,/,.,.,/
CN(c1ccccc1)S(=O)(=O)c1ccc(C(=O)Nc2nnc(C3CC3)o2)cc1,.,.,.,.
CC(C)NC(=O)C1Cc2c(-c3ccc4c(c3)OCO4)ccnc2O1 (configuration not stated),.,.,.,.
